The nature of assay [1]: High-throughput drug toxicity screening in the BPDCN cell line Cal-1 (AID 1224825; call rule not given here). The following applies: Cal-1 BPDCN cell viability, qHTS; at 45.8 µM (top of the series). Put shortly:
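Percent activity derived from CellTiter-Glo luminescence, scaling DMSO to 100% and 9.2 uM final bortezomib to 0%. BPDCN Cal-1 cells (500/well, RPMI plus 10% FBS) incubated with compounds 48 hours at 37C before reading.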
(In general: qHTS replaces the single test concentration by a dilution series.)

The nature of assay [2]: qHTS assay for measurement of the activity of small molecule inhibitors on Zika virus induced Caspase-3 activity in human iPSC derived neural progenitor cells (hNPCs) (AID 1224857). Also: % of control where 0% means no effect; nearly all actives have a fitted effect of over 65% in size. Particulars: hNPCs ZIKV-induced caspase-3/7, Caspase-Glo luminescence, 6 h; series mostly up to 45.7 µM. Put shortly:
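hNPCs seeded 350 cells/well, cultured 16–20 h; compounds added 1 h before ZIKV (2 FFU/cell), 37 C 6 h. Caspase-Glo 3/7 luminescence after 30 min RT; % inhibition from induction scaled to uninfected (0%) and infected (100%) wells.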

A short description of assay [3]: qHTS assay for measurement of the activity of small molecule inhibitors on Zika virus induced Caspase-3 activity in human astrocytoma cells (AID 1224859). Also: potency is read from the fitted curve at half-maximal effect. Particulars: SNB-19 ZIKV-induced caspase-3/7, luminescence, 6 h; series mostly up to 45.7 µM. Put shortly:
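Luminescence read-out (Caspase-Glo 3/7, 30 min RT) of caspase activity in SNB-19 cells infected 6 h with ZIKV, 2 FFU/cell, after 1 h compound pretreatment; % inhibition from induction normalised to uninfected (0%) and infected (100%) wells.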

The nature of assay [4]: qHTS Screen of the MIPE 4.0 Collection Against Ewings Sarcoma (RDES) (AID 1259252). Also: nearly all actives have a fitted effect of over 35% in size. Also: potency is read from the fitted curve at half-maximal effect. Particulars: RD-ES Ewing sarcoma viability, CellTiter-Glo, 48 h; series mostly up to 45.8 µM. Put shortly:
(§1)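 CellTiter-Glo luminescence after 48 h compound exposure (titration) gave viability; percent activity used DMSO-treated cells as no inhibition and medium-only wells as full inhibition. Cells grown in RPMI/5% FBS, dosed 4 h post-seeding.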

Assay [5] is described as follows: qHTS Screen of the MIPE 4.0 Collection Against Ewings Sarcoma (TC71) (AID 1259253). Also: nearly all actives have a fitted effect of over 40% in size. Also: potency is read from the fitted curve at half-maximal effect. Particulars: TC71 Ewing sarcoma viability, CellTiter-Glo, 48 h; series mostly up to 45.8 µM. The method in brief: as §1
Assay [6] is described as follows: qHTS Screen of the MIPE 4.0 Collection Against Ewings Sarcoma (EW8) (AID 1259255). Also: nearly all actives have a fitted effect of over 35% in size. Also: potency is read from the fitted curve at half-maximal effect.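 As to viability: 100% = DMSO-treated cells and 0% = medium-only wells without cells.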 The following applies: EW8 Ewing sarcoma viability, CellTiter-Glo, 48 h; series mostly up to 45.8 µM. The method in brief: as §1
Assay [7] in a line: P-glycoprotein substrates identified in KB-3-1 adenocarcinoma cell line, qHTS therapeutic library screen (AID 1346986). Also: nearly all actives have a fitted effect of over 60% in size. Particulars: KB-3-1 parental cells viability, CellTiter-Glo, 72 h; series mostly up to 44.5 µM. Put shortly: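 Viability read by CellTiter-Glo after 72 h compound exposure in dose-response of KB-3-1 and KB-8-5-11 (P-gp-high) cells. Hits needed AC50 < 10 uM, >50% maximum response and curve class -1.1 to -2.4. Cherry-picks retested ± tariquidar, including pcDNA/MDR-19 HEK-293 pair.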

Assay [8] can be described thus: qHTS Screen of the MIPE 4.0 Collection Against Ewings Sarcoma (TC32) (AID 1259256). Also: nearly all actives have a fitted effect of over 45% in size. Also: potency is read from the fitted curve at half-maximal effect. Particulars: TC32 Ewing sarcoma viability, CellTiter-Glo, 48 h; series mostly up to 45.8 µM. The method in brief:
as §1

Assay [9] in a line: High-throughput drug toxicity screening in the BPDCN cell line Gen2.2 (AID 1224824; call rule not given here;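 also: cells exposed to compounds for 48 h before reading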). The following applies: Gen2.2 BPDCN cells; at 45.8 µM (top of the series). The method in brief: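 Seed 500 exponentially growing Gen2.2 cells/well; add compounds by pin tool; incubate 48 h, 37 °C, 5% CO2; add CellTiter-Glo, 15 min RT; read luminescence. % activity vs DMSO (100%) and bortezomib (0%).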

The nature of assay [10]: P-glycoprotein substrates identified in KB-8-5-11 adenocarcinoma cell line, qHTS therapeutic library screen (AID 1346987). Also: nearly all actives have a fitted effect of over 65% in size. Also: potency is read from the fitted curve at half-maximal effect. Particulars: KB-8-5-11 (P-gp overexpressing) viability, CellTiter-Glo, 72 h; series mostly up to 44.5 µM. Put shortly:
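Compounds are pinned in dose-response onto KB-8-5-11 cells (500 cells/well, colchicine-free medium) and left 72 h at 37 degree C. CellTiter-Glo luminescence then yields AC50 values.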

Records with an inconclusive call do not appear. Activity calls are given as the source filed them. Unless noted, calls follow the shape of the dose curve; as a rule, active = well fitted curve in the direction sought with a large enough effect; inconclusive = small, poorly fitted or top-dose-only effect, or another doubt; inactive = no such curve, though single readings can be large; an effect the other way counts as inactive or inconclusive.

`O=c1cccc2n1CC1CNC[C@H]2C1`: the viability (% of control) in [1] was 13.3%. For the same compound, the Potency entry in assay [2], in assay [3], in assay [4], in [5], in assay [6] and in [7] was “inactive” in each case.

Turning to `C[C@]12CC[C@H]3[C@@H](CCC4=CC(=O)CC[C@@]43C)[C@H]1CC[C@H]2OC(=O)CCC1CCCC1`, in [1], the viability (% of control) is 104%. Besides, the Potency entry in assay [2], in assay [3], in [4], in assay [5], in assay [6] and in assay [8] was “inactive” throughout.

`C[C@](O)(COc1ccc(C#N)cc1)C(=O)Nc1ccc(C#N)c(C(F)(F)F)c1`: the cell viability, % of control (lower = more cytotoxic) in assay [9] was found to be 54.6%. Besides, the viability (% of control) in [1] came to 99.4%. Moreover, the Potency result in [3], in [4], in [6] and in assay [10] was “inactive” throughout.

Turning to `C[C@@H]1CC[C@H]2[C@@H](C)C(=O)O[C@@H]3O[C@@]4(C)CC[C@H]1[C@]32OO4`, the viability (% of control) in assay [1] worked out at 98.1%. Also, the Potency result in assay [2], in assay [3] and in [10] was “inactive” throughout. In addition, the values for the Potency in assay [4] and in [5] were 18.7 µM (active) and 3.72 µM (active), respectively.

For the compound `CCN1C[C@]2(OC(=O)c3ccccc3NC(C)=O)CC[C@H](OC)[C@@]34[C@H]5CC6[C@@H](OC)C[C@](O)(C(C[C@@H]23)[C@@H]14)[C@@]5(O)[C@@H]6OC`, in [1], the viability (% of control) stood at 108%. Besides, the Potency result in assay [2], in assay [3], in assay [4], in assay [5], in assay [6] and in assay [8] was “inactive” throughout. In addition, the Potency entry in assay [7] and in assay [10] was “inactive” throughout.

With `C[C@@H]1O[C@@H](O[C@@H]2C=C3CC[C@@H]4[C@@H](CC[C@]5(C)[C@H](c6ccc(=O)oc6)CC[C@@]45O)[C@@]3(C)CC2)[C@H](O)[C@H](O)[C@H]1O`, the viability (% of control) in assay [1] stood at 3.76%. Besides, the Potency entry in assay [2] and in assay [3] was “inactive” in each case. In addition, the Potency in [4] was 0.0418 µM (active); in [5] it was 0.0187 µM (active); in assay [6], 0.0166 µM (active); in [8], 0.0235 µM (active); in assay [10], 0.0209 µM (active).

For the compound `CO[C@H]1CCC(O[C@H]2C[C@H]([C@]3(C)CC[C@]4(C[C@H](O)[C@@H](C)[C@@H]([C@@H](C)C=C(C)C(=O)[C@H](C)C[C@H](C)C(=O)O)O4)O3)O[C@]3(O[C@@H]([C@H]4O[C@@](O)(CO)[C@H](C)C[C@H]4C)C[C@H]3C)[C@H]2C)O[C@H]1C` (some centres not stated), the cell viability, % of control (lower = more cytotoxic) in [9] stood at 92%. The viability (% of control) in [1] was determined as 72.5%. In addition, in assay [3], the Potency result was “inactive”. In addition, the Potency is 0.418 µM (active) in assay [4], 0.332 µM (active) in assay [5] and 0.372 µM (active) in assay [6].

Regarding `COc1cc2cc(c1Cl)N(C)C(=O)C[C@H](OC(=O)C(C)C)[C@]1(C)O[C@H]1[C@H](C)[C@@H]1C[C@@](O)(NC(=O)O1)[C@H](OC)C=CC=C(C)C2`, the viability (% of control) in assay [1] came out at 4.31%. Also, the Potency result in assay [2], in assay [3], in assay [4], in assay [5], in assay [6] and in [8] was “inactive” throughout. Further, in [10], the Potency is 0.001 µM (active).

On to `O=C(Nc1ccncc1)C(=O)c1cn(Cc2ccc(Cl)cc2)c2ccccc12`, for which the viability (% of control) in assay [1] is 16.2%. The Potency result in assay [2] and in assay [3] was “inactive” throughout. Also, the Potency in [4] was 0.0935 µM (active); in [5] it was 0.132 µM (active); in [6] it was 0.0935 µM (active); in assay [10], 0.0332 µM (active).

As to `O=[N+]([O-])c1ncc[nH]1`, in assay [1], the viability (% of control) is 122%. Besides, the Potency entry in [2], in assay [3], in assay [4], in assay [5], in assay [6] and in [10] was “inactive” each time.

Take `C[C@]12Cc3cn[nH]c3C[C@@H]1CC[C@@H]1[C@H]2CC[C@@]2(C)[C@H]1CC[C@]2(C)O`: in assay [9], the cell viability, % of control (lower = more cytotoxic) was determined as 133%. In addition, the viability (% of control) in assay [1] came to 111%. In addition, the Potency entry in assay [3] is “inactive”. In addition, the Potency in [4], in assay [5] and in assay [6] was 2.96 µM (active) throughout.

As to `CN1[C@H]2CC(O)C[C@H]1[C@H]1O[C@H]12` (some centres not stated), the cell viability, % of control (lower = more cytotoxic) in assay [9] was 21.9%. The viability (% of control) in assay [1] was determined as 52.9%. Besides, in assay [2], the Potency entry is “inactive”. Further, the Potency in assay [5] was 26.4 µM (active); in assay [6], 23.5 µM (active).

With `O=C1C=CC[C@@H]2[C@H]3CCCN4CCC[C@@H](CN12)[C@@H]34`, the cell viability, % of control (lower = more cytotoxic) in assay [9] worked out at 126%. The viability (% of control) in assay [1] turned out to be 120%. Moreover, the values for the Potency in assay [3] and in assay [8] were 3.32 µM (active) and 16.6 µM (active), respectively. For the same compound, in [10], the Potency result is “inactive”.

For the compound `C[N+]1(C)C2CC(OC(=O)[C@H](CO)c3ccccc3)CC1C1OC12` (some centres not stated), in [2], the Potency entry was “inactive”.

As to `CC1=C(C(=O)O)N2C(=O)[C@@H](N)[C@H]2SC1`, the Potency entry in [2] and in assay [3] was “inactive” in each case.

Take `C[C@@H]1CC[C@@]2(OC1)O[C@H]1C[C@H]3[C@@H]4CC=C5C[C@@H](O[C@@H]6O[C@H](CO)[C@@H](O[C@@H]7O[C@@H](C)[C@H](O)[C@@H](O)[C@@H]7O)[C@H](O)[C@@H]6O[C@@H]6O[C@@H](C)[C@H](O)[C@@H](O)[C@@H]6O)CC[C@]5(C)[C@@H]4CC[C@]3(C)[C@@H]1[C@H]2C`: the viability (% of control) in [1] worked out at 12.9%. For the same compound, the Potency result in assay [3] is “inactive”. Further, the Potency in assay [4] is 4.18 µM (active); in assay [5], 3.72 µM (active); in assay [6] it was 3.72 µM (active); in assay [8], 3.72 µM (active); in assay [10] it was 18.7 µM (active).
